High-throughput results (PubChem BioAssay)
The entries come from a sample that favours hits as a whole.
U2OS ROS induce – raises reactive oxygen species in U2OS cancer cells. U2OS ROS induction, H2DCF-DA fluorescence. ROS induction (% of piperlongumine), % at 10 µM. hit rate 2% among 46,000. AID 624156; in the data active means ROS induction above about 79%, passing the limit was not always enough
A number is an active result; - = inactive.

SMILES | U2OS ROS induce
Cc1nc2c(C(=O)NCc3ccc4c(c3)OCO4)cnn2c(C)c1Cc1c(F)cccc1Cl | -
C[C@@H]1CN([C@@H](C)CO)C(=O)Cc2cc(NC(=O)Cc3cn(C)c4ccccc34)ccc2O[C@@H]1CN(C)Cc1ccc(-c2ccccc2)cc1 | 85
Cc1ccc(S(=O)(=O)N(C)C[C@@H]2Oc3ccc(NS(=O)(=O)c4cccs4)cc3CC(=O)N([C@H](C)CO)C[C@@H]2C)cc1 | -
C[C@H](CO)N1C[C@H](C)[C@@H](CN(C)C(=O)Nc2ccc3c(c2)OCO3)Oc2c(NS(=O)(=O)c3ccccc3)cccc2C1=O | -
CC(C)NC(=O)N(C)C[C@@H]1Oc2c(NC(=O)Nc3ccc4c(c3)OCO4)cccc2C(=O)N([C@H](C)CO)C[C@@H]1C | -
COc1cccc(C(=O)Nc2ccc(NC(=O)C3CCCCC3C(=O)O)cc2)c1 (stereo not given) | -
CCc1nc2ccccc2n1CCC(N)=O | -
c1ccc(CN2CCN(Cc3ccccc3)C2c2ccc3c(c2)OCO3)cc1 | -
C[C@H]1CN([C@@H](C)CO)C(=O)c2cccc(NC(=O)Nc3ccc4c(c3)OCO4)c2O[C@@H]1CN(C)Cc1ccc2c(c1)OCO2 | -
Cc1ccc(CSc2nc3ccccc3c(=O)n2-c2ccc(C(=O)N3CCOCC3)cc2)cc1 | -
COC(=O)c1cc2c(=O)n3ccccc3nc2n(C(C)C)c1=N | -
C[C@@H]1CCCCO[C@H](CN(C)C)[C@@H](C)CN([C@H](C)CO)C(=O)c2cc(NS(=O)(=O)c3ccc(F)cc3)ccc2O1 | 93
Cn1c(CCCO)nc2ccccc21 | -
CCC(C)NC(=O)c1ccc(NC2=NC3CS(=O)(=O)CC3S2)cc1 (stereo not given) | -
COC(=O)COc1cccc(NC(=O)c2ccc(-c3ccccc3)cc2)c1 | 84
CCCCN(C)C(=O)c1ccc(Sc2ccc(Cl)cc2)c(NC(C)=O)c1 | -
COc1ccc([Si](C)(C)[C@H]2[C@H](CCO)O[C@@]3(C(=O)N(Cc4ccccc4)c4ccc(N5CCCCC5=O)cc43)[C@@H]2C)cc1 | -
CCOC(=O)c1cn(CC)c2ccc(S(=O)(=O)N3CCc4ccccc4C3)cc2c1=O | -
C[C@@H]1CCCCO[C@H](CN(C)C(=O)c2ccncc2)[C@@H](C)CN([C@H](C)CO)C(=O)c2cc(NS(=O)(=O)c3ccc(Cl)cc3)ccc2O1 | -
COc1ccc(-c2cc3cc(OC)c(OC)cc3c(Cc3ccccc3)n2)cc1 | 154.7
C[C@@H]1CCCCO[C@@H](CN(C)S(=O)(=O)c2cccs2)[C@@H](C)CN([C@H](C)CO)C(=O)c2cc(NS(=O)(=O)c3ccc(F)cc3)ccc2O1 | 102
O=C(Cn1c(SCc2cccc(Cl)c2)nc2ccncc21)NCC1CCCO1 (stereo not given) | -
COc1ccc(-n2c(SCCCN3C(=O)c4cccc5cccc(c45)C3=O)nnc2-c2ccncc2)cc1 | 88
COc1ccc(-c2oc3ncn(CC(C)C)c(=N)c3c2-c2ccc(OC)cc2)cc1 | 94
N#Cc1c(C(F)(F)F)cc(-c2cccs2)nc1SCC(=O)Nc1sc2c(c1C#N)CCC2 | -
SMILES | U2OS ROS induce
FC(F)(F)c1cc(-c2ccccc2)nc2c(-c3ccccc3)cnn12 | -
Cc1noc(C)c1S(=O)(=O)N(C)C[C@H]1OCCCC[C@@H](C)Oc2ccc(NS(=O)(=O)c3ccc(Cl)cc3)cc2C(=O)N([C@H](C)CO)C[C@@H]1C | 110
CS(=O)(=O)/C(C#N)=C/Nc1cnccn1 | -
O=c1sc2ccccc2n1Cc1nnc(SCc2ccccn2)n1-c1cccc(Cl)c1 | -
O=C(NCc1ccccc1)c1ccc2c(=O)n(CCC3=CCCCC3)c(=O)[nH]c2c1 | -
N#Cc1ccccc1NC(=O)CN1C(=O)c2ccccc2C1=O | -
Cc1cc(C)c2cc(C(=O)Nc3ccccc3Cl)[nH]c2c1 | -
COc1ccc(C2C(C(=O)O)c3ccccc3C(=O)N2Cc2ccc(Cl)cc2)cc1 (stereo not given) | -
C[C@@H]1CN([C@H](C)CO)C(=O)c2cc(NS(=O)(=O)c3ccccc3)ccc2O[C@@H]1CN(C)S(=O)(=O)c1ccccc1 | -
C[C@H]1CN([C@@H](C)CO)C(=O)Cc2cc(NS(=O)(=O)c3ccc(F)cc3)ccc2O[C@@H]1CN(C)Cc1ccc2c(c1)OCO2 | -
COC(=O)c1sccc1-c1ccc(-c2ccn(S(=O)(=O)c3ccc(Cl)cc3)n2)o1 | -
Cc1ccc(OCC(O)CN2C(C)CCCC2C)c(C)c1 (stereo not given) | -
CC1=NN(c2ccccc2)C(=O)C1/C=C1\SC(=S)N(CC2CCCO2)C1=O (stereo not given) | -
Cc1ccc(C=C2C(=O)NC(=O)NC2=O)cc1 | -
CN(C)c1ccc(-c2nc3ccc4ccccc4c3c3c2CCC3)cc1 | -
Cc1sc2ncnc(Sc3ncnc4sc(C)c(C)c34)c2c1C | -
Cc1noc(C)c1S(=O)(=O)Nc1ccc2c(c1)C(=O)N([C@H](C)CO)C[C@H](C)[C@@H](CN(C)S(=O)(=O)c1ccc(F)cc1)OCCCC[C@@H](C)O2 | 126
Cc1ccc(S(=O)(=O)N(C)C[C@@H]2Oc3ccc(NS(=O)(=O)c4cccs4)cc3CC(=O)N([C@H](C)CO)C[C@H]2C)cc1 | 95
O=S(=O)(c1ccccc1)N1CCC(Cc2ccccc2)CC1 | -
CC12CCC(CC(=O)c3ccccc3)(CC1)CC2 | -
